# Laboratory results taken from PubChem BioAssay AID777 (Sanford-Burnham Center for Chemical Genomics, 2007).
# About 19,000 (20%) of roughly 96,000 compounds were called active.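 Rule for the calls: active = blocking of liver enzyme CYP2C9 beyond about 50% at 5 µM (limit read from the data); inactive = the rest.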 Only a sample is shown. Residues, ends and D or L forms follow the SMILES beside them. *: point of attachment. Bz = O=C(c1ccccc1)*
# Target: Cytochrome P450 2C9 (Homo sapiens) (UniProt P11712)
# Experiment: blockers of cytochrome P450 2C9 activity – biochemical, luminescence, ADME assay, primary screen (AID 777)
# Settings: CYP2C9 Supersomes, luciferin-H conversion, at 5 µM, hits give high values
# Chain of Cytochrome P450 2C9 (Homo sapiens) (P11712 whole entry, looked up): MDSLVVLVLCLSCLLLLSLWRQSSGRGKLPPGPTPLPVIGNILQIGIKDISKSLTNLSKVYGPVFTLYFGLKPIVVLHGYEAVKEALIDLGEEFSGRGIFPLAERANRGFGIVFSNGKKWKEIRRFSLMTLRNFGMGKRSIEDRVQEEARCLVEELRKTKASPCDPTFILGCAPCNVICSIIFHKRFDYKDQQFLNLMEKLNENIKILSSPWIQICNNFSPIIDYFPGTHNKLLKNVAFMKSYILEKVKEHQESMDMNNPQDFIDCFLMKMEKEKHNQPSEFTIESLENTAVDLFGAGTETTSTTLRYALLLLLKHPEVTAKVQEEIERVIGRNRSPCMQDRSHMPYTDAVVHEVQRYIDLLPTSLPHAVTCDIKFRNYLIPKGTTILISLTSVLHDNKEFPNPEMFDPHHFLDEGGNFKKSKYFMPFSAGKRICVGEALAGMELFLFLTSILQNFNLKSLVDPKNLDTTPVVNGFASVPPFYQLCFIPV
row,Compound,inhibition
1,CC(=O)Nc1ccc(S(=O)(=O)N2CCCC2C(=O)O)cc1 (stereo unspecified),-11.7% (inactive)
2,Cc1cc(C(F)(F)F)nn1-c1nc(-c2ccco2)cc(C(F)(F)F)n1,3.1% (inactive)
3,CCSc1nnc(NC(=O)Cc2ccccc2OC)s1,42.4% (inactive)
4,C=CCn1c(SCc2csc(C)n2)nc2scc(-c3ccc(C)o3)c2c1=O,48% (inactive)
5,Cc1ccc(N(CC(O)CN2CCCC2)S(=O)(=O)c2ccccc2)cc1 (stereo unspecified),27.2% (inactive)
6,CCCCCOC(=O)C1=C(C)Nc2nnnn2C1c1ccc(OC)c(OC)c1OC (stereo unspecified),56.5% (active)
7,CS(=O)(=O)N1CCN(C(=O)c2cc3ccccc3oc2=O)CC1,-3.6% (inactive)
8,Cn1cccc1C(=O)Nc1nccs1,2.9% (inactive)
9,O=S(=O)(NC1CCCCC1)c1ccc(F)c2ccccc12,53.4% (active)
10,COCc1cc(C)nc2sc(C(=O)NC3CCCCC3)c(N)c12,4.7% (inactive)
11,CC/C(=N\O)C(C)(C)/[N+]([O-])=C/c1ccc(Br)cc1,0.5% (inactive)
12,O=C(CN1CCN(C2CCCCC2)CC1)Nc1ccccc1N1CCCCC1,-1.6% (inactive)
13,Cc1nc(CNS(=O)(=O)c2ccc(Oc3ccccc3)cc2)cs1,39.1% (inactive)
14,COc1ccc(CCNC(=O)c2cc3sccc3n2C)cc1OC,26.8% (inactive)
15,c1n[nH]c(NCc2ccc3c(c2)OCO3)n1,1% (inactive)
16,COc1ccc(CN2CCCCC2C)cc1OC (stereo unspecified),-9.7% (inactive)
17,O=c1c(-c2ccccc2)coc2c(CN3CCOCC3)c(O)ccc12,7.7% (inactive)
18,O=C1C(=O)N(c2ccccc2)c2ccccc21,4.1% (inactive)
19,CCC(C)N1C(=O)S/C(=C/c2ccc(Sc3nc4ccccc4[nH]3)o2)C1=O (stereo unspecified),60% (active)
20,N/C(=N\OC(=O)c1cc(-c2ccccc2)nc2ccccc12)c1ccncc1,97.7% (active)
21,Cn1cccc1Cc1nnc(SCC(=O)NCc2ccc3c(c2)OCO3)n1CCc1ccccc1,55% (active)
22,CN(CCCC(=O)Nc1nccs1)S(=O)(=O)c1ccc(Cl)cc1,38.4% (inactive)

row,Compound,inhibition
1,CC1(C)CC(=O)C=C(NC2CC(C)(C)NC(C)(C)C2)C1,9.6% (inactive)
2,CC/C(=N/Nc1ccccc1)c1cnnc(SC)n1,59% (active)
3,O=C(NCCCn1ccnc1)Nc1ccc(Cl)cc1Cl,97.7% (active)
4,Cc1cc(NC(=O)/C=C/C(=O)N(c2ccccc2C)C(C(=O)NC2CCCC2)c2ccc(F)cc2)no1 (stereo unspecified),25.2% (inactive)
5,CC(c1ccccc1)n1c(NCCCn2ccnc2)nc2c1c(=O)[nH]c(=O)n2C (stereo unspecified),96.2% (active)
6,CC(C)CCSc1ncnc2c1oc1nc3c(cc12)COC(C)(C)C3,55.7% (active)
7,Cc1nn(C)c(Oc2ccccc2)c1[N+](=O)[O-],29.1% (inactive)
8,Cn1c(=O)n(C)c2cc(S(=O)(=O)N3CCCc4ccccc43)ccc21,66.5% (active)
9,COC(=O)C1C(=O)NCC1c1ccc(OC)cc1 (stereo unspecified),-19.7% (inactive)
10,Cc1nn(Cc2ccc(Cl)c(Cl)c2)c(C)c1NC(=O)c1cc(C2CC2)on1,96.7% (active)
11,CC(C)Oc1ccc(C(=O)NC(C)(C)CO)cc1,15% (inactive)
12,COc1ccc(NC(=O)CSc2nc(N)c(-c3ccccc3)c(=O)[nH]2)cc1,3.1% (inactive)
13,CC(C)Oc1ccc(C(=O)Nc2cc(=O)n(C)c(=O)n2C)cc1,10.6% (inactive)
14,CC(C)C(=O)Nc1cccc(NC(=S)NC(=O)C(c2ccccc2)c2ccccc2)c1,98.8% (active)
15,COc1ccc(NCc2nnc(SCc3ccccc3)n2-c2ccc(OC)cc2)cc1,59.6% (active)
16,Cc1noc(C)c1S(=O)(=O)Nc1ccc(C(=O)O)cc1,1.8% (inactive)
17,CCCCC(=O)Nc1ccc(C(=O)NCCCn2ccnc2)cc1,33.7% (inactive)
18,Cc1n[nH]c(=O)n1-c1ccc(Oc2ccccc2)cc1,0.7% (inactive)
19,COC(=O)c1sccc1NC(=O)CCC1CCCC1,-11.7% (inactive)
20,COC(=O)c1ccc(C2NC(=O)NC(C)=C2C(=O)N(C)C)cc1 (stereo unspecified),-16.8% (inactive)
21,CC(CCc1ccccc1)NC(=O)c1ccc(Br)o1 (stereo unspecified),18.7% (inactive)
22,FC(F)(F)c1ccc2nnc(-c3c(Cl)cccc3Cl)n2c1,25.7% (inactive)

row,Compound,inhibition
1,O=C(/C=C/c1ccc(Cl)cc1Cl)c1cccnc1,14.7% (inactive)
2,COC(=O)[C@@H](NC(=O)NCc1cccc(OC)c1)C(C)C,-12.5% (inactive)
3,CCOC(=O)c1[nH]c2ccccc2c1N=C(C)N(CC)CC,-6.5% (inactive)
4,Cc1cc(C(=O)COC(=O)c2cccs2)c(C)n1-c1c(C)n(C)n(-c2ccccc2)c1=O,15.4% (inactive)
5,CC(=O)Cc1nsc(NC(=O)c2csc3c2CCCC3)n1,30% (inactive)
6,Cc1ccc2c(c1)N(CC(=O)N1CCCc3ccccc31)C(=O)C(C)O2 (stereo unspecified),22% (inactive)
7,Cc1cc(=O)n2c3c(cccc13)CCC2,-60.9% (inactive)
8,CCC(=O)Nc1ccc2c(c1)nc(CCN1CCN(C)CC1)n2C,0.1% (inactive)
9,Cc1cc(C)nc(N2C(=O)CC(Cc3ccccc3)C2=O)n1 (stereo unspecified),-14% (inactive)
10,O=C(NC(Cc1ccccc1)C(=O)N1CCCC1C(=O)O)c1ccccc1 (stereo not drawn) (Bz-Phe-Pro-OH; configuration not given here),-5.7% (inactive)
11,Cc1cc(Nc2ccccc2)nc(N)n1,-6.6% (inactive)
12,CCN(c1ccccc1)S(=O)(=O)c1ccc(C(=O)Nc2nccs2)cc1,23.3% (inactive)
13,Cc1ccc(Cn2ccc(NC(=O)C3C4CCC(C4)C3C(=O)O)n2)cc1 (stereo unspecified),13% (inactive)
14,COC(=O)c1c(-c2cccs2)csc1NC(=O)CSc1ncnc2sc(C)c(C)c12,76.2% (active)
15,COC(=O)Cc1cc(=O)n(-c2nc3ccccc3s2)[nH]1,18.5% (inactive)
16,CCCCCN1CC(O)=C(c2ccccc2)C1=N,-11.3% (inactive)
17,CCSc1nc(C)nc2c1oc1ccccc12,18.9% (inactive)
18,O=C(CN1CCOCC1)Nc1cc(Cl)ccc1Cl,-138% (inactive)
19,COc1cc(C2C3C(=O)N(c4ccccc4)C(=O)C3ON2c2ccccc2)ccc1O (stereo unspecified),69.1% (active)
20,Cc1cccc(NC(=O)C2CCCN2S(=O)(=O)c2ccc(F)cc2)c1C (stereo unspecified),-147% (inactive)
21,COc1ccc(OC)c(C(=O)c2coc3ccc(O)c(CN4CCOCC4)c23)c1,22% (inactive)
22,Cn1c(=NC(=O)C2CC2)sc2cc(F)cc(F)c21,-15.8% (inactive)
